Assay outcomes deposited in PubChem BioAssay by National Center for Advancing Translational Sciences (NCATS).
Compounds with a hit are over-represented: about 12% of the library has one in this group of screens.
Shiga toxin inh: Shiga toxin inhibition | actives 9.2% (n = 290,000) | AID 2315 | inhibition, % at 38.7 µM | Vero cells, Shiga toxin protein synthesis inhibition reporter; in the data active = inhibition mostly above about 28%, no sharp cut-off; inactive = mostly below about 43%
NS1 function inh: influenza NS1 inhibition | AID 2326 | actives 0.4% (n = 270,000) | Potency, µM (highest dose often 46.1 µM); also: actives are rising curves; nearly all actives have a fitted effect of over 50% in size
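A cell-based growth assay was used: compounds that relieve NS1-induced slow growth of budding yeast raise OD600. Assay medium was yeast nitrogen base with ammonium sulphate and -URA supplement, pH 6.0, with 2% galactose.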
CHX counter: counter-screen hit for Shiga toxin inhibitors, cycloheximide | actives 12% (n = 300,000) | max response, % | cell reporter, cycloheximide protein synthesis inhibition counterscreen; in the data active = max response mostly above about 13%, no sharp cut-off; inactive = mostly below about 14%; also: read at 38.3 µM for the half of the compounds with a filed dose
SARS PLP yeast: inhibitors of SARS-CoV papain-like protease in yeast; actives 0.19% (n = 330,000); S. cerevisiae expressing SARS-CoV PLpro, growth rescue; Potency, µM (series often up to 32.9 µM), most hits filed as activators; also: nearly all actives have a fitted effect of over 55% in size
A number is an active result; – = inactive; ? = inconclusive; · = not tested or not shown; ! = a repeat was not active. Unless noted, calls follow the shape of the full dose curve.

SMILES	Shiga toxin inh	NS1 function inh	CHX counter	SARS PLP yeast
O=C(O)CCn1c(SCCOc2ccccc2)nc2ccccc21	·	–	14	–
COc1cc(OC)c(NC(=O)c2ccccc2F)cc1Cl	–	·	–	–
COc1ccc(N2C3=[N+](CC2(C)O)c2ccccc2CC3)cc1 (stereo not given)	–	?	22.0	–
CCCSc1nc2cc(C)c(C)cc2n1CC(C)O (stereo not given)	72.5	–	26.3	–
CC1=Nc2cc([N+](=O)[O-])ccc2NC(C)(C)C1	115	–	62	–
Cc1cc(NS(=O)(=O)c2ccc(NC(=O)CSc3nc4ncc(Cl)cc4[nH]3)cc2)nc(C)n1	–	–	–	–
O=C(CNC(=O)c1cccs1)OCc1c(F)cccc1Cl	103	–	48	–
CCOc1ccc(-c2nnc(NC3=NCCCCC3)o2)cc1	73	–	41	–
Cc1c(C(=O)N/N=C/c2ccccc2)[nH]c2ccc(Cl)cc12	41	–	27	–
CCC(C)[C@H](NC(=O)[C@@H]1Cc2ccccc2CN1)C(=O)NCc1ccc(OC)cc1 (stereo not given in full)	–	–	–	–
CSCCC(=O)N1CCC(n2nccc2NC(=O)CCCc2ccccc2)CC1	–	–	17	–
COC(=O)[C@@H](NC(=O)O[C@H]1C(=O)c2ccc(OC)cc2O[C@@H]1c1ccc2c(c1)OCO2)C(C)C	–	–	23	–
CCOC(=O)N1CCN(C(=O)CSc2nnc(C3COc4ccccc4O3)o2)CC1 (stereo not given)	–	–	–	–
CC(=O)c1cccc(-n2c(CCC(=O)O)ccc2-c2cccs2)c1	–	–	26	–
Cc1nc2c(Br)cc(Br)cc2cc1O	–	–	–	–
Cc1ccc2nc(-c3ccc(NC(=O)C4CCCO4)cc3)[nH]c2c1 (stereo not given)	–	–	55	–
COc1ccnc(Oc2ccc(F)cc2)c1C#N	–	–	–	–
O=C(CN1C(=O)CCC1=O)Nc1cccc2c1C(=O)NC2=O	–	·	–	–
CCOc1ccc(OCCn2c(=S)[nH]c3ccccc32)cc1	–	–	–	–
Cc1cccnc1NC(=S)NC(=O)/C=C/c1ccccc1	78	–	31	–
O=C(N/N=C/c1ccc[nH]1)c1ccccc1OCc1ccc(F)cc1	–	–	–	–
COC(=O)c1cnc(SCc2ccc(Cl)cc2)n1C	65	·	47	–
COC(=O)c1cnc(SCC(=O)c2ccccc2)n1C	100	–	43	–
CC1CCN(C(=O)COC(=O)Cc2ccc(Br)cc2)CC1	–	–	35	–
Nc1cc(C(F)(F)F)ccc1OCC1CCCO1 (stereo not given)	20.9	–	25.6	–
SMILES	Shiga toxin inh	NS1 function inh	CHX counter	SARS PLP yeast
O=C1S/C(=C\C=C\c2ccco2)C(=O)N1c1ccc(O)cc1	70.8	–	43.3	–
CC(=O)c1cnc2cc(-c3ccc(Cl)cc3)nn2c1C	56	–	21	–
COc1ccc(Cn2c(/C=C/c3ccccc3)nc3ccccc32)cc1	82	–	65	–
Cn1cnnc1SCC(=O)Nc1ccc2nc(SCc3ccccc3F)sc2c1	164.8	–	49.9	–
COC(=O)COc1cccc(NC(=O)c2ccccc2)c1	–	–	–	–
Cc1cccn2cc(-c3ccc(S(=O)(=O)N4CCOCC4)cc3)nc12	–	–	–	–
O=S(=O)(c1ccc(Cl)cc1)N1CCN(c2ncnc3sccc23)CC1	·	·	·	–
O=C1CCC(C(=O)N2CCC(O)CC2)CN1CCc1ccc(Cl)cc1 (stereo not given)	–	–	–	–
COc1ccccc1CCNC(=O)CSc1nc(=O)[nH]c2c1CCC2	·	·	·	–
COc1ccc2cc(-c3ccccc3)c(=O)oc2c1	52	–	32	–
O=C(O)/C=C/C(=O)Nc1ccccc1C(=O)OCC(=O)c1ccc2c(c1)OCCO2	75	·	25	–
CCn1ccc(C(=O)Nc2ccc3c(c2)CCC3)n1	113	–	–	–
O=C(/C=C\c1ccccc1)Oc1cccc2cccnc12	–	·	21.3	–
O=C(NCCc1ccccn1)c1cncc(Br)c1	–	–	20	–
CN1CCN(c2ccc3nc(-c4ccc5nc(-c6ccc(O)cc6)[nH]c5c4)[nH]c3c2)CC1	·	–	·	·
Cc1[nH]n(C(N)=S)c(=O)c1N=Nc1cccc(C(F)(F)F)c1	32.5	–	–	–
COc1cccc2cc(C(=O)C3=C(O)C(=O)N(CCN4CCOCC4)C3c3cccc(Cl)c3)oc12 (stereo not given)	–	–	–	–
O=C(Nc1ccc(C(=O)Nc2ccccc2Cl)cc1)c1cccnc1	29	–	19	–
Cc1nc2ccc(NC(=O)c3cccc(C(F)(F)F)c3)cc2o1	–	–	21	–
O=C(COC(=O)/C=C/c1cccs1)Nc1ccc2ccccc2c1	–	–	–	–
Cc1ccc(C(=O)C(c2ccccc2)N2Cc3ccccc3C2=N)cc1 (stereo not given)	–	–	–	–
COc1ccc(C(=O)Nc2ccc(NC(=O)c3cccc(F)c3)cn2)cc1	–	–	–	–
O=C(CN1C(=O)CC(c2ccccc2)Sc2ccccc21)NCC1CCCO1 (stereo not given)	–	·	–	–
CN(C)S(=O)(=O)c1ccc(C(=O)NCC[N+]2(C)CCCCCC2)o1	–	–	–	–
O=C1C(=O)N(CCN2CCOCC2)C(c2ccccc2F)/C1=C(\O)c1ccc(S(=O)(=O)N2CCOCC2)cc1 (stereo not given)	–	–	–	–
SMILES	Shiga toxin inh	NS1 function inh	CHX counter	SARS PLP yeast
CSCCOC(=O)C1=C(C)Nc2ccc(C)cc2S1	–	–	13.8	–
CC(=O)Oc1cccc(NC(=O)c2cccc(C(=O)Nc3cccc(OC(C)=O)c3)c2)c1	·	–	–	–
O=C(NCc1ccco1)Nc1ccc([N+](=O)[O-])cc1	–	–	25.7!	–
O=C(Cc1cccs1)Nc1cccc(-c2ccc3nncn3n2)c1	–	·	–	–
O=C(/C=C/c1ccncc1)c1ccc2c(c1)OCCO2	–	–	20	–
CS(=O)(=O)N1CCN(c2ccc([N+](=O)[O-])cc2F)CC1	–	·	–	–
Cc1cccc(C)c1OCCCn1c(CCNC(=O)C2CCCCC2)nc2ccccc21	–	·	–	·
O=c1c2c(nc3cc(-c4cccc(F)c4)[nH]n13)CCC2	94.8	·	50.7	–
COc1ccc(/C=N/N2C(=O)c3ccccc3C2=O)cc1	33	–	–	–
COc1ccc2[nH]c3c(NCc4ccco4)ncnc3c2c1	97	–	36	–
CN1CCN(c2ccc(NC(=O)c3ccc(Oc4ccccc4)cc3)cc2)CC1	31	–	–	–
Cc1ccc(C(CCNC(C)c2cccs2)c2ccco2)cc1 (stereo not given)	–	–	–	–
O=C(CCNc1n[nH]c(=O)[nH]c1=O)N1CCOCC1	–	–	–	–
COc1cc(/C(C)=N/NC(=O)CSc2nncn2C)ccc1OCc1ccccc1Cl	84	–	38	–
COc1cc(C=C2C(=O)NC(=O)NC2=O)ccc1OS(=O)(=O)c1ccccc1[N+](=O)[O-]	57	–	–	–
O=C(COC(=O)c1cccnc1Cl)c1ccc2c(c1)OCCO2	88	–	35	–
COc1ccc(-c2csc(C)n2)cc1	56	–	31	–
COc1ccc(-c2nc3c4ccccc4ccn3c2C=O)cc1	–	–	–	–
CN1CCN(c2ccc(NC(=O)C(C)(c3ccccc3)c3ccccc3)cc2)CC1	–	–	–	–
